From PubChem
The list is not random: actives were taken first. Their share in the collection is about 3.7%.
MITF act: increases MITF-driven TRPM1 promoter luciferase signal. SK-MEL-5 TRPM1-promoter luciferase, 24 h; % of positive control, neutral wells = 0. activation, % at 12.5 µM. 0.75% of 300,000 active. AID 588334;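 active means mean activation of at least 80% with every replicate also reaching 80%; inconclusive means mean reaches 80% but some replicate falls short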;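 further: 0% = neutral control wells and 100% = parthenolide positive control wells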
esBAF inh: inhibitors of esBAF chromatin remodeling in mouse ES cells; reporter increase, % at 12.5 µM; AID 602393; Bmi1-luciferase knock-in reporter, 24 h; 100% = twice the neutral-well signal; 2% of 350,000 active; in the data active means activation above about 40%; inconclusive means no clear call, values can overlap the other calls;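 further: 0% = median of the plate's neutral control wells and 100% = double that signal; a rise in the Bmi1 reporter signal indicates esBAF inhibition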
AF4-AF9 inh: MLL-AF4/AF9 protein interaction inhibition. inhibition, % at 10 µM. P42568. 0.47% of 350,000 active. AlphaScreen, biotin-AF4 peptide binding to FLAG-AF9. AID 651704;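 active means every replicate reaching a set inhibition limit, whatever the replicate mean, cut at about 25% in these data; inconclusive means mean inhibition reaches that limit but some replicates miss it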;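 further: 0% = plate neutral control median and 100% = total signal loss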
Target sequence (P42568 whole entry, looked up): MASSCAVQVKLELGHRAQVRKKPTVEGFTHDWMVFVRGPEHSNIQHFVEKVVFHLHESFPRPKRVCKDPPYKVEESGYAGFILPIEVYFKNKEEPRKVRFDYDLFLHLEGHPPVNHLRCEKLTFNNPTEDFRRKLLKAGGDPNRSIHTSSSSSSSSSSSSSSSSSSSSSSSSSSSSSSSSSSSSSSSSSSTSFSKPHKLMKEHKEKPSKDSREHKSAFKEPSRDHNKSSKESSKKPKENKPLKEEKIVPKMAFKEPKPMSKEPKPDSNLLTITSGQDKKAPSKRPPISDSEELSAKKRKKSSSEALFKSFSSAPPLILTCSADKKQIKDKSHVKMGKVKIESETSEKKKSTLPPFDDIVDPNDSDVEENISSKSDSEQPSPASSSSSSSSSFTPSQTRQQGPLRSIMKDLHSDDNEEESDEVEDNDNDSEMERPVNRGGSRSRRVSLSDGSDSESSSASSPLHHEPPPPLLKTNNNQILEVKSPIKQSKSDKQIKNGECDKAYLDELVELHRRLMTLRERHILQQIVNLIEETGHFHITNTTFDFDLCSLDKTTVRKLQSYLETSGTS
Wnt act: Wnt/beta-catenin pathway activation | activation, % at 9.35 µM | Wnt/beta-catenin reporter cell assay, activator, plate reader | 1.2% of 300,000 active | AID 743398; in the data active means activation above about 30%, passing the limit was not always enough; inconclusive means no clear call, values can overlap the other calls;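 further: 0% = neutral control wells and 100% = positive control wells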
rRNA inh HTS: selective bacterial rRNA inhibition in E. coli | E. coli WT GFP vs humanized-ribosome RFP mutants, fluorescence, 24 h; active compounds read low; DMSO median 0, no signal -100 | GFP signal change (wild-type ribosome), % (no concentration beside the values) | 1.6% of 350,000 active | AID 720706;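 active means significant combined selectivity score with lowered wild-type GFP, culture density cut under 30%, mutant RFP and density less affected; inactive means any of these conditions unmet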
Numbers without * were called inactive; ? = inconclusive; . = no result given.

SMILES	MITF act	esBAF inh	AF4-AF9 inh	Wnt act	rRNA inh HTS
CC(=O)Nc1ccc(NC(=O)C(C)OC(=O)c2ccccc2Sc2ccccc2C#N)cc1 (stereo not drawn)	15	-2	96*	-2	-8
Cc1cc(=O)c2ccccc2n1CC(=O)NCc1ccccc1	-17	.	.	.	.
O=C(N=Nc1c(O)[nH]c2ccccc12)c1cccs1	16	.	.	35*	.
COc1cc(C)ccc1OCCCOc1ccccc1Br	60	52*	.	10	.
Cc1noc(C)c1NC(=O)N(C)C[C@H]1OCCCC[C@@H](C)Oc2ccc(NC(=O)Nc3cccc4ccccc34)cc2C(=O)N([C@@H](C)CO)C[C@H]1C	.	-9	.	.	-15*
COc1cc(SC)ccc1C(=O)Nc1c(C)cccc1C	5	.	-1	-1	-27
CC1CN(c2ncc(/C=N/NC(=O)c3ccccc3O)s2)CC(C)O1 (stereo not drawn)	5	4	5	1	-31*
O=C(CSCc1ccc(F)cc1)Nc1ccc(F)cc1	24	.	1	.	-7
Fc1ccc(NC(=S)Nc2cccc(Cl)c2)cc1	7	.	.	1	.
CC(=O)c1c(C)[nH]c(C(=O)Nc2cccc(C)c2C)c1C	1	7	-21	0	10
